About 6,200 (6.6%) of roughly 94,000 compounds were called active. Inconclusive results (about 31%) are left out. The list comes from a sample in which actives are over-represented; it also holds similar structures and randomly drawn compounds. A number with no mark means an inactive call. The call rests on the fitted dose curve; in most records, active means well fitted inhibition curve with a large enough effect; inconclusive means small, poorly fitted or top-dose-only effect; inactive means flat fitted curve, though single readings scatter.
assay: Cytotoxic Profiling in HEK 293 Cell Line of Diverse Libraries Using Quantitative High-Throughput Screening; details: HEK 293 viability, ATP luminescence (CellTiter-Glo), 48-72 h; series mostly up to 115 µM; activity change, negative = cytotoxicity: at the top concentration; further: nearly all actives have a fitted effect of over 60% in size
Procedure, shortened: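 Pintool-delivered compounds were incubated with HEK 293 cells (250 cells/well) at 37 degree Celsius for 48 or 72 hr. ATP-dependent luminescence (CellTiter-Glo) then reported remaining viable cells.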
On the % scale 0 is the no-effect control and ±100 the full control effect; potency means the concentration at half of the fitted maximal effect.

| SMILES | activity change, negative = cytotoxicity | Potency | outcome |
| --- | --- | --- | --- |
| CN1C(=O)CS(=O)(=O)C12CCN(C(=O)C1(c3ccccc3)CC1)CC2 | -2.32% |  |  |
| COc1ccc(CN2CCC3(CC(C(C)C)=NO3)C2)cc1 (configuration not stated) | 3.43% [at 172 µM] |  |  |
| O=C(NCc1ccc2c(c1)OCO2)C1CCCN(Cc2cccc(-c3cccs3)c2)C1 (configuration not stated) |  | 28.2 µM (active) |  |
| CN1CC(C(=O)NCc2ccccc2)NC1=O (configuration not stated) |  |  | inactive |
| O=C(NC1CC1)c1ccc(CC2CCN(C(=O)C3CCOC3)CC2)cc1 (configuration not stated) | -11.7% |  |  |
| COc1ccccc1N1CCN(C(=O)Cn2c(N3CCc4ccccc4C3)nc(C)cc2=O)CC1 |  | 35.5 µM (active) |  |
| O=C1N2CCCC2CN1C1CCN(Cc2ccsc2)CC1 (configuration not stated) |  |  | inactive |
| CC(C)C[C@@H]1N[C@H](C(=O)NCc2ccc(F)cc2)Cc2cn(C)c3cccc1c23 |  | 70.8 µM (active) |  |
| CCc1cccc(NC(=O)N2[C@@H]3CC[C@H]2CC(NC(=O)c2ccc(F)cc2)C3)c1 (some centres not stated) |  | 39.8 µM (active) |  |
| CC(C)CN1CCN(C2CCOC3(CCN(S(=O)(=O)c4cccs4)CC3)C2)CC1 (configuration not stated) |  |  | inactive |
| O=C(C1CCCN(c2ccnc3ccnn23)C1)N1CCCCC1 (configuration not stated) | -26.9% [at 172 µM] |  |  |
| CCc1nncn1C1CCN(S(=O)(=O)c2cc(F)ccc2OC)CC1 | -19.1% |  |  |
| COC(=O)NC1CCCN(c2ccc3nnc(C)n3n2)C1 (configuration not stated) |  |  | inactive [at 172 µM] |
| CN(C)c1cccc(Nc2cc3c(cn2)NCCN(Cc2ccccc2)C3)c1 |  | 63.1 µM (active) |  |
| COc1ccc(NC(=O)N2CCC(CC(=O)NCc3ccccc3)C2)cc1OC (configuration not stated) | -0.0483% |  |  |
| COc1ccc(-c2ccc3ncn(Cc4ccccc4)c(=O)c3n2)cc1OC | -29% [at 172 µM] |  |  |
| COc1ccccc1CNC(=O)c1nn(CC2CC2)c2c1CNCC2 | -11% |  |  |
| CNC(=O)[C@@H]1C[C@@H](n2cc(CN(C)C(=O)Nc3ccc(C)c(C)c3)nn2)CN1 | -17.4% |  |  |
| COC[C@H]1C[C@@H](NC(=O)c2cc(C)oc2C(F)(F)F)[C@H](O)[C@@H]1O |  |  | inactive |
| COc1ccccc1NC(=O)C1c2ccccc2C(=O)N(CC(C)C)C12CCCC2 (configuration not stated) |  | 70.8 µM (active) |  |
| O=C(C1CCN([S+](=O)([O-])c2cccc(C(F)(F)F)c2)CC1)N1CCC(N2CCCC2=O)CC1 | -5.24% |  |  |
| COc1ccc(CC(=O)N2CCC(Cc3nc(-c4cnccn4)no3)CC2)cc1Cl | -8.58% |  |  |
| CCCC(=O)N(C)CC1CCOCC1 |  |  | inactive |

| SMILES | activity change, negative = cytotoxicity | Potency | outcome |
| --- | --- | --- | --- |
| O=C(c1cc(F)ccc1F)N1CCCC2(C1)NC(=O)N(Cc1ccccc1)C2=O (configuration not stated) | -8.4% |  |  |
| Cc1cccc(-c2cc(C3CCN(S(=O)(=O)c4cccc(C#N)c4)CC3)[nH]n2)c1 |  | 25.1 µM (active) |  |
| CC(C)c1ccc(S(=O)(=O)N(C)CC2CCOC2)cc1 (configuration not stated) | -18% |  |  |
| O=C(CCC[C@@H]1[C@H]2CCCN3CCC[C@@H](CN1C(=O)c1cccnc1)[C@@H]23)NCCCc1ccccc1 |  |  | inactive |
| CN1CCN(c2nc3c(c(=O)[nH]2)CCN(Cc2cccc4[nH]ccc24)CC3)CC1 | -15.9% |  |  |
| O=C(c1ccc(CO)o1)N1CCC2(CC1)[C@H](O)C[C@@H]2OCCO | -5.07% |  |  |
| CC(=O)N1CCN(c2cc(-c3noc([C@@H]4CCCN4C4CCC4)n3)ccn2)CC1 | -23.6% [at 172 µM] |  |  |
| CC(=O)N1CCN(C(=O)C2(Cn3cccn3)CC2)CC(O)C1 (configuration not stated) | -1.42% |  |  |
| O=C(NCCc1ccccc1)C1CCCN1C(=O)c1cccc(-c2ccccn2)c1 (configuration not stated) | 3.51% |  |  |
| COc1ccc(-c2nc(C(C)C)nc3c2CCN([S+](=O)([O-])c2cccc(C(F)(F)F)c2)CC3)cc1 |  | 39.8 µM (active) |  |
| COc1ccc(CCC(=O)NCC(=O)N2CCCCCCNC(=O)CC2c2ccccc2)cc1 (configuration not stated) | -2.36% |  |  |
| Cn1c(=O)[nH]cc(CC(=O)N2CCn3nc(Cc4ccccc4)cc3C2)c1=O | -15.7% |  |  |
| Cc1ccc(-n2c(C3CCN(C(=O)c4ccoc4)CC3)n[nH]c2=O)cc1 | -4.39% |  |  |
| COCC(=O)NC[C@@H]1C=C(C)[C@H](CC(=O)Nc2ccccn2)C[C@H]1C(C)C | -20.1% [at 172 µM] |  |  |
| CC(C)C(=O)N1CC(n2cc(COc3ccc(F)cc3)nn2)C1 | 3.3% |  |  |
| COCCNC(=O)[C@@H]1C[C@H](Oc2ccccc2)CN1C(=O)C1(c2ccccc2)CC1 |  |  | inactive |
| COc1ccc(C(=O)NCCC2CCN(C(=O)Nc3cc(F)ccc3F)CC2)cc1 | -7.34% |  |  |
| C=CCCCC(=O)Nc1ccc(NC(=O)C(C)(C)C)c(OC)c1 | -9.37% |  |  |
| CC(=O)N1CCC(N[C@H]2C[C@@H](Cc3cc(CN(C)c4ccccc4)on3)C2(C)C)CC1 |  | 70.8 µM (active) |  |
| COc1cc(=O)n2c(c1C(=O)Nc1ccc(Cl)c(F)c1)CCCC2 | -15.7% |  |  |
| CS(=O)(=O)N1CCCN(C(=O)CN2CCCCCC2)CCNC(=O)CC1c1ccccc1 (configuration not stated) | -21.6% |  |  |
| Cc1ccc(S(=O)(=O)N(C)Cc2ccccc2C(F)(F)F)cc1 |  | 70.8 µM (active) |  |
| CN(Cc1ccccc1)Cc1ccc(F)cc1 | 3.55% [at 230 µM] |  |  |

| SMILES | activity change, negative = cytotoxicity | Potency | outcome |
| --- | --- | --- | --- |
| CN(Cc1csc(-c2ccccc2)n1)c1cc(C2CC(O)C2)nc(N)n1 (configuration not stated) |  | 25.1 µM (active) |  |
| O=C(CCCc1ccccc1)NCCC1CCN(C(=O)Nc2cc(F)cc(F)c2)CC1 | -10.7% |  |  |
| O=C1CCC2(CCCN(C(=O)c3ccc(F)cc3)C2)CN1CCc1cnc[nH]1 (configuration not stated) |  |  | inactive |
| CN1CCN(C(=O)c2ccc3nnc(C(C)(C)C)n3c2)CC1 | 0.0478% [at 172 µM] |  |  |
| O=C(c1cccnc1)N1C[C@@H](F)[C@@H](OCc2nc3ccc(C(F)(F)F)cc3[nH]2)C1 | -27.9% [at 172 µM] |  |  |
| N#Cc1ccc(C(=O)N2C[C@@H]3C[C@H](C2)c2ccc(-c4ccc(OC(F)(F)F)cc4)c(=O)n2C3)cc1 | -16.7% |  |  |
| C=CCN1C[C@@H]2CN(C(=O)CCc3cccc(OC)c3)C[C@]2(C(=O)O)C1 | -5.09% |  |  |
| COc1ccccc1CC(=O)NCc1nnc2c(-c3nc(C(C)C)no3)cccn12 | -10% |  |  |
| Cc1ccc(-c2nc(C3CC(=O)N(c4ccc(Cl)cc4)C3)no2)cc1C (configuration not stated) | -27.1% |  |  |
| COC(=O)c1nc(NC(=O)Cn2nc3c(cc2=O)CCCCC3)sc1C | -20.3% |  |  |
| COCC(=O)NC1CCC12CCN(C(=O)CCCc1ccccc1)CC2 (configuration not stated) |  |  | inactive |
| COCC(=O)N(C1CCOCC1)C1CCN(C(=O)c2cccc(OC)c2)CC1 | -3.91% |  |  |
| CN1C[C@@H](NC(=O)c2ccccc2)C[C@H]1c1nc(-c2ccccc2)no1 | -13.3% [at 172 µM] |  |  |
| COCCOc1ncccc1-c1noc([C@@H]2CCCN2CC(C)(C)C)n1 |  | 63.1 µM (active) |  |
| COc1ncc(CN2CCc3ncc(C(=O)Nc4ccccc4)n3CC2)cn1 | 3.76% [at 172 µM] |  |  |
| Cc1ccc(Nc2ccnc(N3CCCC3C(=O)N3CCC(Cc4ccccc4)CC3)n2)cc1 (configuration not stated) |  | 14.1 µM (active) |  |
| CNC(=O)C(C)(C)N1CCC[C@H]1C(=O)N(C)Cc1ccccc1 | -29.2% [at 172 µM] |  |  |
| CCN1CC2(CCN(C(=O)c3cccc(N4CCOCC4)c3)CC2)OC1=O | -5.91% |  |  |
| COC[C@H]1NC(=O)CC[C@H]1C(=O)NCc1cccc(C(F)(F)F)c1 | 2.55% |  |  |
| CN1C[C@@H](NC(=O)c2ccc(C#N)cc2)C[C@H]1c1nc(-c2ccc(OC(F)(F)F)cc2)no1 |  | 22.4 µM (active) |  |
| Cc1cc(C(=O)N2CCCCC2c2noc(COc3ccc(F)cc3)n2)nn1C (configuration not stated) |  |  | inactive |
| O=c1[nH]c(-c2ccncc2)nc2c1CCN(S(=O)(=O)N1CCCC1)C2 | -1.44% |  |  |
| CC(C)CN1C(=O)COC[C@@H]1[C@H](O)c1ccc(NC(=O)Cc2ccccc2)cc1 | -0.865% [at 172 µM] |  |  |

| SMILES | activity change, negative = cytotoxicity | Potency | outcome |
| --- | --- | --- | --- |
| COc1ccc(Nc2cc3c(nc2-c2ccccc2)nc(C(=O)NCCN(C)C)n3C)cn1 | -23.9% |  |  |
| CNC(=O)[C@@H]1C[C@@H](O)CN1C1CCN(C(=O)c2ccc(OC)c(F)c2)CC1 | 1.95% |  |  |
| O=C(c1ccoc1)N1CCC(Oc2ncccc2C(=O)N2CCOCC2)C1 (configuration not stated) | 2.21% |  |  |
| O=C(NC[C@H]1Cn2c(-c3ccc(F)cc3)cnc2CO1)C1CC1 | -2.09% [at 172 µM] |  |  |
| COc1ccc(-n2c(=O)c(C(=O)NCC3CC3)nc3cccnc32)cc1 |  |  | inactive [at 172 µM] |
| Cc1oc(-c2cccc(Oc3ccccc3)c2)nc1CN1CCOC(CCN)C1 (configuration not stated) |  | 28.2 µM (active) |  |
| CC1(C)[C@H](Cc2cc(-c3ccccc3)on2)C[C@@H]1NCC1CC1 |  | 100 µM (active) |  |
| COC[C@@H]1CN(C(=O)c2ccc3ncccc3c2)C[C@H]1c1nc(C)no1 | -0.388% |  |  |
| CN1C(=O)CC[C@]2(C(=O)NCc3ccc4c(c3)OCO4)CCCC[C@@H]12 | 4.76% |  |  |
| CCC(C)NC(=O)C1COC2(CCN(C(=O)CC(C)(C)C)CC2)N1C(=O)c1cccc(OC)c1 (configuration not stated) |  |  | inactive |
| Cc1ccc(-c2noc([C@@H]3Cc4nc[nH]c4CN3Cc3cccc(C#N)c3)n2)cc1 |  | 89.1 µM (active) |  |
| Cc1ccc(-n2nc(C(=O)N3CC[C@](C)(O)C(C)(C)C3)c(O)cc2=O)cc1 | 1.18% |  |  |
| O=C(NC1CCCN(c2cc(-c3ccc(Cl)cc3)[nH]n2)C1)c1ccccc1F (configuration not stated) |  | 44.7 µM (active) |  |
| COc1ccccc1C(=O)N1CCCN(c2ccc3nnc(C)n3n2)CC1 | -1.49% |  |  |
| CCOc1ccccc1CN1CCC2(CCN(Cc3cncs3)CC2)Oc2ccccc21 |  | 44.7 µM (active) |  |
| CSc1ccc(CNC(=O)c2cc3c(N4CCSCC4)nc(C)cn3n2)cc1 | -26% |  |  |
| CCc1cccc(C)c1NC(=O)CN1C(=O)C(c2ccccc2)=NC12CCCC2 | -26% |  |  |
| COc1ccc(CN2CCC3(COc4ncccc4[S+](=O)([O-])N3)C2)cc1 (configuration not stated) | -6.89% |  |  |
| COc1cc(CNCc2ccc(C)c(F)c2F)ccc1OCC(O)CN1CCC(O)CC1 (configuration not stated) |  | 17.8 µM (active) |  |
| CC1(c2noc(C3CCOCC3)n2)CCN(Cc2c(F)cccc2Cl)CC1 | -21.5% |  |  |
| CC1=NOC2(CCN(Cc3ccncc3)CC2)C1 |  |  | inactive [at 172 µM] |
| CN(CCO)CC1(O)CCCN(Cc2ccccc2F)C1=O (configuration not stated) | -25.7% |  |  |
| CCCc1nn(-c2cccc(F)c2)c(OC(C)=O)c1-c1ccc(NC(C)=O)cc1 | -31.7% |  |  |

Reference: PubChem BioAssay AID1345083 (National Center for Advancing Translational Sciences (NCATS), 2018)
